Data on 6 compounds can be found in PubChem BioAssay.

Each structure is given as a SMILES string. Activity calls are given as the source filed them.

Assay [1] concerns Plasmodium falciparum Sir2 (PF13_0152, Sir2A). As to the kind of experiment: Plasmodium falciparum Sir2A binding compounds – biochemical, small-molecule microarray, 635 nm fluorescence, primary screen (AID 1098).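 Note: score merges spot fluorescence intensity with its signal-to-noise ratio.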 Particulars: fluorescence 635 nm, higher = more signal.
Assay [2] is described as follows: probe aDKK1 binding to arrayed compounds – biochemical, biotinylated probe, 635/667 nm fluorescence, primary screen (AID 1099).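 Note: score merges 667nm spot fluorescence with signal to noise across triplicate slides.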 The conditions noted are these: small-molecule microarray, higher = more signal.
A short description of assay [3]: probe aCHRDL2 binding to arrayed compounds – biochemical, biotinylated probe, 635/667 nm fluorescence, primary screen (AID 1100). Particulars: small-molecule microarray, higher = more signal.
Assay [4] can be described thus: change in splice reporter luminescence, either direction, cell-based, HEK293, spliceosome inhibition project, primary screen (AID 1101).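 Note: HEK293 cells carrying a splicing-competent luciferase reporter gene; test concentration not given here.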 The conditions noted are these: HEK293 splicing luciferase reporter, 24 h, higher = more signal, called active from +8 up or from −8 down. In general terms: A reporter such as luciferase makes a cellular process visible.
In assay [5] the target is Fibroblast growth factor 10 (Homo sapiens) (UniProt O15520). As to the kind of experiment: compounds binding fibroblast growth factor 10 – biochemical, small-molecule microarray, 635 nm fluorescence, primary screen (AID 1102). The conditions noted are these: FGF10 binding, fluorescence 635 nm, higher = more signal.
Sequence of Fibroblast growth factor 10 (Homo sapiens) (O15520 whole entry, looked up): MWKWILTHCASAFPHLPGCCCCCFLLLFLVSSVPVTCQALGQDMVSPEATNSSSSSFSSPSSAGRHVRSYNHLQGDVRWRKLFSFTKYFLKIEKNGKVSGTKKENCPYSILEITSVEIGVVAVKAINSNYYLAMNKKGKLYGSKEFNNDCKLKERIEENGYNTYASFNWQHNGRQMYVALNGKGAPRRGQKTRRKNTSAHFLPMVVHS
For assay [6], the system named is glycogen synthase kinase-3 (GSK3A per assay name; protocol says GSK3B). Put plainly: compounds binding glycogen synthase kinase-3 – biochemical, small-molecule microarray, 635 nm fluorescence, GSK3A, primary screen (AID 1103). Note: the record names both GSK3A and GSK3B. The conditions noted are these: fluorescence 635 nm, higher = more signal.
In assay [7] the target is Epidermal growth factor receptor (Homo sapiens) (UniProt P00533). As to the kind of experiment: compounds binding epidermal growth factor receptor – biochemical, small-molecule microarray, 635 nm fluorescence, primary screen (AID 1104).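 Note: score merges 667 nm emission intensity with spot signal to noise over triplicate slides.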 Particulars: EGFR binding, higher = more signal.
Sequence of Epidermal growth factor receptor (Homo sapiens) (P00533 whole entry, looked up): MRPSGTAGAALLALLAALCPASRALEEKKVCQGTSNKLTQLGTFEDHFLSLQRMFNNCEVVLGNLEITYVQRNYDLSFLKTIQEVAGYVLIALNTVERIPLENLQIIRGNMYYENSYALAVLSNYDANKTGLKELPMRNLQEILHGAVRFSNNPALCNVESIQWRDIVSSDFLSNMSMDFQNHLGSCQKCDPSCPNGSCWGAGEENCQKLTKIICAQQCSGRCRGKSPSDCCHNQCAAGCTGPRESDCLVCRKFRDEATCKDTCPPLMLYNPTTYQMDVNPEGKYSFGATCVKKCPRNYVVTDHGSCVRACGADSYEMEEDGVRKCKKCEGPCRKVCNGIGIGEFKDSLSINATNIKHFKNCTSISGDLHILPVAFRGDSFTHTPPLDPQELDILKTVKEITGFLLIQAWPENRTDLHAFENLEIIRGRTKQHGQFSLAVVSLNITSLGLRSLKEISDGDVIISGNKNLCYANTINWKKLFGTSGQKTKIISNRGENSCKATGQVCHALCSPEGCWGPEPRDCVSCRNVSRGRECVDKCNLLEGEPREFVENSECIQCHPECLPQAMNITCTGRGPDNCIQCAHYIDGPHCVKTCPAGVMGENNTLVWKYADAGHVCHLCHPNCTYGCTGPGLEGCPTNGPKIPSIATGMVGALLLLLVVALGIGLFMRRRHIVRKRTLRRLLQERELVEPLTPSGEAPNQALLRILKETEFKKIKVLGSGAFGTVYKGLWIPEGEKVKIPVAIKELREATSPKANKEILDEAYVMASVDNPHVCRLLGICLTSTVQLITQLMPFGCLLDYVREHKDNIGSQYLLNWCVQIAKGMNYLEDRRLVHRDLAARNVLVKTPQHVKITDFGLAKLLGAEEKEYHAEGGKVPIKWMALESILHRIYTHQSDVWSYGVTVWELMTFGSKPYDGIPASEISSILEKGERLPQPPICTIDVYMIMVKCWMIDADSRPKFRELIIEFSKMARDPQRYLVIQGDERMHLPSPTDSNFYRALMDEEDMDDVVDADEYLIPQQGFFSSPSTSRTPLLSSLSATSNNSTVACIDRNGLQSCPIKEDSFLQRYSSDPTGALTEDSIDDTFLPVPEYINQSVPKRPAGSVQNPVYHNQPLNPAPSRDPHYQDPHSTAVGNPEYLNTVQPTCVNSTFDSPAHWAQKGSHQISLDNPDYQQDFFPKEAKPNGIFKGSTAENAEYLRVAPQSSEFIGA
The target of assay [8] is Follistatin-related protein 3 (Homo sapiens) (UniProt O95633). Put plainly: compounds binding follistatin-related protein 3 – biochemical, small-molecule microarray, 635 nm fluorescence, primary screen (AID 1105).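 Note: score merges emission near 667 nm and signal to noise per printed spot across three slides.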 The conditions noted are these: FSTL3 binding, higher = more signal.
Sequence of Follistatin-related protein 3 (Homo sapiens) (O95633 whole entry, looked up): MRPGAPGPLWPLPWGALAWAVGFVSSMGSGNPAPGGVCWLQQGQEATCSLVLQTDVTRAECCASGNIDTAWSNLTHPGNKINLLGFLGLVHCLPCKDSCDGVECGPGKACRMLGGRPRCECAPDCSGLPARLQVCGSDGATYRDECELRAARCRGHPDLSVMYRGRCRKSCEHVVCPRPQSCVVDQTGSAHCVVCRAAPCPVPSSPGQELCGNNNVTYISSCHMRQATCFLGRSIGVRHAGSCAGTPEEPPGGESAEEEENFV
Assay [9] concerns the target Dickkopf-related protein 1 (Homo sapiens) (UniProt O94907). Put plainly: small molecules binding DKK1 protein – biochemical, small-molecule microarray, 635 nm fluorescence scan, primary screen (AID 1106).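 Note: score merges emission near 667 nm with signal to noise over three replicate slides.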 The conditions noted are these: higher = more signal.
Assay [10] concerns Inhibin beta A chain (activin A). As to the kind of experiment: small molecules binding activin A – biochemical, small-molecule microarray, 635 nm fluorescence scan, primary screen (AID 1107).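 Note: mouse activin A protein probed at 4.33 µg/mL on printed slides; score merges bound-protein fluorescence near 667 nm with spot signal-to-noise.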 Particulars: INHBA, higher = more signal.
The subject of assay [11] is Human papillomavirus type 1a protein E7 (residues 44-93). As to the kind of experiment: small molecules binding HPV E7 44-93 – biochemical, small-molecule microarray, residues 44-93, 635 nm fluorescence, primary screen (AID 1108).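 Note: E7 fragment applied at 1 µg/mL in TBST for 1 h at 4 C; score combines spot fluorescence with its signal to noise ratio.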 Particulars: fluorescence 635 nm, higher = more signal.
Assay [12] can be described thus: hepatitis C replication reporter changes, two-sided – Huh7 cells, luciferase reporter, HCV replication inhibitor project, primary screen (AID 1109).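 Note: huh7 hepatoma cells harbouring a luciferase neomycin HCV replicon reporter; luciferase luminescence as measure of HCV replicon replication; test concentration not given here.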 Particulars: Huh7 HCV replicon luciferase reporter, 48 h; higher = more signal.
Assay [13] has as its target Left-right determination factor 2 (Homo sapiens) (UniProt O00292). Put plainly: small molecules binding LEFTY2 protein – biochemical, small-molecule microarray, 635 nm fluorescence scan, primary screen (AID 1110). The conditions noted are these: higher = more signal.
Assay [14] addresses Calmodulin-1 (Homo sapiens) (UniProt P0DP23). Put plainly: small molecules binding calmodulin-1 with EGTA – biochemical, small-molecule microarray, Cy5-labelled CALM1, profiling panel (AID 1111).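 Note: labelled calmodulin applied in Tris saline Tween buffer holding calcium plus EGTA and DTT.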 Particulars: Cy5-CALM1 binding fluorescence, higher = more signal.
The target is the same in assay [15]. As to the kind of experiment: small molecules binding Ca-loaded calmodulin-1 – biochemical, small-molecule microarray, Cy5-labelled CALM1, plus calcium, artefact control for SMM control-protein annotation, profiling panel (AID 1112).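 Note: score merges spot fluorescence with signal to noise from triplicate slides.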 The conditions noted are these: Cy5-CALM1 binding fluorescence, higher = more signal.
A short description of assay [16]: probe aWnt5a binding to arrayed compounds – biochemical, biotinylated probe, 635/667 nm fluorescence, primary screen (AID 1113).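 Note: score merges 667 nm fluorescence intensity with signal-to-noise per printed feature.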 The conditions noted are these: small-molecule microarray, higher = more signal.
Assay [17] in a line: probe aShh binding to arrayed compounds – biochemical, biotinylated probe, 635/667 nm fluorescence, primary screen (AID 1114).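 Note: probe is biotin-labelled aShh protein from a stem cell growth factor screen; measures binding of labelled protein to compounds printed on the slide; score merges feature fluorescence at 667 nm with signal-to-noise.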 The conditions noted are these: small-molecule microarray, higher = more signal.
Assay [18] in a line: probe aNog binding to arrayed compounds – biochemical, biotinylated probe, 635/667 nm fluorescence, primary screen (AID 1115).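 Note: probe is biotinylated aNog protein used at 0.15 µg/mL for 1 h at 4 C; z-score combines 667 nm fluorescence of each spot with its signal to noise.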 Particulars: small-molecule microarray, higher = more signal.
The target of assay [19] is Torsin-1A-interacting protein 1 (Homo sapiens) (UniProt Q5JTV8). Put plainly: compound microarray binding of lysate hLAP1 – cell lysate, small-molecule microarray, COS7 lysate, 635/667 nm fluorescence, primary screen (AID 1116). Particulars: 635 nm fluorescence, higher = more signal.
Sequence of Torsin-1A-interacting protein 1 (Homo sapiens) (Q5JTV8 whole entry, looked up): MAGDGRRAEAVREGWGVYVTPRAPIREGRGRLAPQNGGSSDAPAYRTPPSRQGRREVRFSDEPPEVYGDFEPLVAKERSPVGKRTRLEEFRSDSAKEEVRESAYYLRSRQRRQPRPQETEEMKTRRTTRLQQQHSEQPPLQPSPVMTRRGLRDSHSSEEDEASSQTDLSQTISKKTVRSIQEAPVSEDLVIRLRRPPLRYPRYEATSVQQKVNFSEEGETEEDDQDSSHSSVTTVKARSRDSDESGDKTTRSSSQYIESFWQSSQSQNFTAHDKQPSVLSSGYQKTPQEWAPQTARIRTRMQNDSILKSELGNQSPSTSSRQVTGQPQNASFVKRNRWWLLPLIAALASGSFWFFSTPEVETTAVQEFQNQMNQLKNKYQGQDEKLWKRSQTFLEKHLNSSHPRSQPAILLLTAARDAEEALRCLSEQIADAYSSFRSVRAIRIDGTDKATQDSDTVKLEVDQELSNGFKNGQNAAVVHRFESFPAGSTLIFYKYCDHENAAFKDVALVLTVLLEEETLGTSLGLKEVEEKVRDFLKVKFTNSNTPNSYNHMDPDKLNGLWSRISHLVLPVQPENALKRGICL
Assay [20] addresses Alpha-bungarotoxin (Bungarus multicinctus) (UniProt P60615). Put plainly: compounds binding labelled alpha-BTX control protein – biochemical, small-molecule microarray, Alexa647 label, 635/667 nm fluorescence, artefact control for SMM control protein annotation, profiling panel (AID 1117). The conditions noted are these: alpha-BTX-A647 binding fluorescence, higher = more signal.

Sequence of Alpha-bungarotoxin (Bungarus multicinctus) (P60615 whole entry, looked up): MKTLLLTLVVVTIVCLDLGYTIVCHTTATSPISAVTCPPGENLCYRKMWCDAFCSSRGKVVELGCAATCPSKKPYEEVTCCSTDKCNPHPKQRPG
Sequence of Dickkopf-related protein 1 (Homo sapiens) (O94907 whole entry, looked up): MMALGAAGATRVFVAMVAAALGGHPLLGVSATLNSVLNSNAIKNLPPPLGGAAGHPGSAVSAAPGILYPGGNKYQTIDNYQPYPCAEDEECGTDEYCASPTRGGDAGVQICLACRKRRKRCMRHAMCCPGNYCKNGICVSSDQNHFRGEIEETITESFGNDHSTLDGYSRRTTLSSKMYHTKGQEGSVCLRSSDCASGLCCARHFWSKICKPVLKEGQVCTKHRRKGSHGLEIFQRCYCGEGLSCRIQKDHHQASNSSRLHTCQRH
Sequence of Left-right determination factor 2 (Homo sapiens) (O00292 whole entry, looked up): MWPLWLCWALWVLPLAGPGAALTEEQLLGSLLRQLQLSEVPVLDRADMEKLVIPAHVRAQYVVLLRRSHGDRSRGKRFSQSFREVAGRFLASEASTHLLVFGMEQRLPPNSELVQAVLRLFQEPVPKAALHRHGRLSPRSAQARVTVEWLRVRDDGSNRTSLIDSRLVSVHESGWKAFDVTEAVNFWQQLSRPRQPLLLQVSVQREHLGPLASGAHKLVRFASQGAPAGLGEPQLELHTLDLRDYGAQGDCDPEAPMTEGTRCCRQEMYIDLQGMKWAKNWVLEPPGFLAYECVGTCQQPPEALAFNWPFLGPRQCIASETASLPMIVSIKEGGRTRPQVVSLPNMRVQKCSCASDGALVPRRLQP

Turning to `CC=CC(O)C1C=CC2C(=O)N(C)C(=O)C2N1N1CCCCC1` (stereo not given), the composite z-score in assay [1] was determined as 1.11; in assay [2], 0.123; in [3], 0.452; in assay [5] it was 0.888; in [6] it was 1.23; in assay [7], 0.519. The composite z-score in [8] turned out to be 1.26; in [9] it was 0.22; in assay [10], 0.898; in assay [11], 1.15; in assay [13], 0.364; in assay [14], 1.41. Besides, the composite z-score in [15] was 0.127; in [16] it was 0.0559; in assay [17] it was -0.151; in assay [18] it was -0.39; in [19], 0.923; in assay [20], 1.1. The z-score in [4] is 0.661 (inactive); in assay [12], 0.121.

As for `C=CC[C@@H](OC(=O)Nc1ccc(OC)cc1)c1ccc(OCCO)cc1`, the composite z-score in assay [1] was 0.468; in assay [2] it was -0.211; in [3], 0.979; in assay [5], -1.77; in assay [6], -0.711; in [7] it was -1.99. Further, the composite z-score was -0.993 in assay [8]; -2.37 in [9]; -2.6 in [10]; -1.65 in [11]; -1.8 in assay [13]; -1.4 in assay [14]. Besides, the composite z-score in assay [15] is -0.819; in [16], -0.224; in [17], 0.0723; in [18], -0.364; in assay [19] it was -0.326; in assay [20], -0.809. In addition, the z-score in [4] is -0.694 (inactive); in assay [12] it was 1.51.

For the compound `CCCC=C(CCC)[C@@H](NP(=O)(c1ccccc1)c1ccccc1)c1ccc(C(F)(F)F)cc1`, the composite z-score in [1] is -1.78; in assay [2] it was 0.578; in assay [3] it was 0.333; in assay [5], 0.0142; in assay [6], 0.734; in assay [7], -0.0267. Moreover, the composite z-score is -0.354 in assay [8]; -0.15 in assay [9]; 0.589 in assay [10]; 1.13 in [11]; 0.0293 in [13]; 0.0848 in assay [14]. For the same compound, the composite z-score in [15] is -0.33; in assay [16] it was 0.474; in assay [17], 0.135; in assay [18], -0.301; in assay [19], 0.145; in [20], 0.109. Also, the z-score was -0.139 (inactive) in [4] and -0.475 in assay [12].

For the compound `COc1ccc(C(O)C2C=CC3C(=O)N(C)C(=O)C3N2N2CCCCC2)cc1` (stereo not given), the composite z-score turned out to be 1.23 in [1]; 0.297 in [2]; 0.378 in assay [3]; 0.632 in [5]; 1.09 in assay [6]; 0.579 in [7]. Moreover, the composite z-score in assay [8] is 0.306; in assay [9] it was 0.224; in [10], 1.31; in [11] it was 0.069; in [13] it was 0.108; in assay [14], 0.204. Further, the composite z-score in [15] stood at 0.3; in assay [16], 0.1; in assay [17], 0.457; in [18], 1.07; in assay [19], 2.36; in assay [20], 0.55. For the same compound, the z-score in assay [4] is 1.33 (inactive); in assay [12] it was 0.633.

In the case of `COc1ccc(C(O)C2C=CC3C(=O)N(Cc4ccccc4)C(=O)C3N2n2cnnc2)c2ccccc12` (stereo not given), the composite z-score in assay [1] was 1.83; in assay [2] it was -0.0611; in [3], 0.873; in assay [5], -1.12; in assay [6], 0.233; in assay [7] it was -1.17. Besides, the composite z-score in [8] is 0.127; in [9] it was -1.45; in assay [10] it was 0.48; in assay [11], 1.52; in assay [13] it was -1.55; in assay [14] it was 0.0664. The composite z-score in assay [15] is -0.269; in assay [16] it was -0.12; in [17], -0.195; in assay [18], 0.657; in assay [19], 1.2; in [20], -0.438. Moreover, the z-score in [4] is -0.781 (inactive); in assay [12], -0.6.

Regarding `Cc1ccc(F)cc1S(=O)(=O)N[C@@H]1CCN(Cc2ccc(OC(C)C)cc2)C1`, the composite z-score in assay [1] is -0.38; in assay [2] it was -0.428; in [3] it was -0.272; in [5], -0.514; in assay [6] it was -0.654; in assay [7], -0.662. The composite z-score in assay [8] was -0.746; in [9] it was 0.183; in [10] it was 0.834; in assay [11] it was -1.22; in assay [13] it was 0.2; in assay [14], -0.892. In addition, the composite z-score is -1.14 in assay [15]; -0.103 in assay [16]; -0.153 in assay [17]; 0.0771 in assay [18]; 0.224 in assay [19]; -0.688 in assay [20]. For the same compound, the figures for the z-score in assay [4] and in [12] were 2.97 (inactive) and -3.58, respectively.
